# Experimental data reported in PubChem BioAssay AID1159580 (chemical genetic matrix, 2015).
# The whole screen tested about 5,500 compounds, of which about 2,000 (36%) were called active. Not shown: some 18% with an inconclusive outcome. The list shows a part of the results. A number with no mark means an inactive call. No stated cut-off is given here; in the data, active means normalized growth mostly below about 0.91 (no sharp cut-off); inconclusive means no clear call, values can overlap the other calls; inactive means mostly above about 0.92.
# Test: chemical genetic growth profiling, strain panel (AID 1159580);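 further: tested at 20 µM; growth read once vehicle control cultures reached saturation at 30 °C; 1 = growth at the plate median or of vehicle wells; lower values mean less growth of the strain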
# Details: growth OD
# [1] = S. cerevisiae deletion strains, locus YDL101C, strain DUN1, hits give low values
# [2] = S. cerevisiae deletion strains, locus YHR030C, strain SLT2, hits give low values
compound,measurement,setting,value
O=C1Nc2ccccc2/C1=C\c1ccc(Cl)cc1,normalized growth,"S. cerevisiae deletion strains, locus YAR019C, strain CDC15, hits give low values",0.946
same,normalized growth,"S. cerevisiae deletion strains, locus YBL105C, strain PKC1, hits give low values",0.943
same,normalized growth,"S. cerevisiae deletion strains, locus YBR135W, strain CKS1, hits give low values",0.94
same,normalized growth,"S. cerevisiae deletion strains, locus YBR136W, strain MEC1, hits give low values",0.941
same,normalized growth,"S. cerevisiae deletion strains, locus YBR160W, strain CDC28, hits give low values",0.947
same,normalized growth,"S. cerevisiae deletion strains, locus YDL017W, strain CDC7, hits give low values",0.945
same,normalized growth,"S. cerevisiae deletion strains, locus YDL028C, strain MPS1, hits give low values",0.947
same,normalized growth,[1],0.967
same,normalized growth,"S. cerevisiae deletion strains, locus YDL108W, strain KIN28, hits give low values",0.948
same,normalized growth,"S. cerevisiae deletion strains, locus YDL132W, strain cdc53, hits give low values",0.94
same,normalized growth,"S. cerevisiae deletion strains, locus YDL214C, strain PRR2, hits give low values",0.801
same,normalized growth,"S. cerevisiae deletion strains, locus YDR052C, strain DBF4, hits give low values",0.954
same,normalized growth,"S. cerevisiae deletion strains, locus YDR054C, strain cdc34, hits give low values",0.927
same,normalized growth,"S. cerevisiae deletion strains, locus YDR226W, strain ADK1, hits give low values",0.937
same,normalized growth,"S. cerevisiae deletion strains, locus YDR477W, strain SNF1, hits give low values",0.817
same,normalized growth,"S. cerevisiae deletion strains, locus YER123W, strain YCK3, hits give low values",0.8
same,normalized growth,"S. cerevisiae deletion strains, locus YER133W, strain GLC7, hits give low values",0.815
same,normalized growth,"S. cerevisiae deletion strains, locus YFL009W, strain cdc4, hits give low values",0.942
same,normalized growth,"S. cerevisiae deletion strains, locus YFL029C, strain CAK1, hits give low values",0.95
same,normalized growth,"S. cerevisiae deletion strains, locus YFR003C, strain YPI1, hits give low values",0.942
same,normalized growth,"S. cerevisiae deletion strains, locus YFR019W, strain FAB1, hits give low values",0.924
same,normalized growth,"S. cerevisiae deletion strains, locus YFR028C, strain CDC14, hits give low values",0.941
same,normalized growth,"S. cerevisiae deletion strains, locus YGR040W, strain KSS1, hits give low values",0.823
same,normalized growth,"S. cerevisiae deletion strains, locus YGR052W, strain FMP48, hits give low values",0.779
same,normalized growth,"S. cerevisiae deletion strains, locus YGR092W, strain DBF2, hits give low values",0.82
same,normalized growth,[2],0.755 (active)
same,normalized growth,"S. cerevisiae deletion strains, locus YHR079C, strain IRE1, hits give low values",0.776
same,normalized growth,"S. cerevisiae deletion strains, locus YHR082C, strain KSP1, hits give low values",0.794
same,normalized growth,"S. cerevisiae deletion strains, locus YHR205W, strain SCH9, hits give low values",0.519 (active)
same,normalized growth,"S. cerevisiae deletion strains, locus YIL147C, strain SLN1, hits give low values",0.944
same,normalized growth,"S. cerevisiae deletion strains, locus YJL095W, strain BCK1, hits give low values",0.741
same,normalized growth,"S. cerevisiae deletion strains, locus YJL128C, strain PBS2, hits give low values",0.852
same,normalized growth,"S. cerevisiae deletion strains, locus YJL157C, strain FAR1, hits give low values",0.819
same,normalized growth,"S. cerevisiae deletion strains, locus YJR016C, strain ILV3, hits give low values",0.946
same,normalized growth,"S. cerevisiae deletion strains, locus YJR066W, strain TOR1 (second series), hits give low values",0.651
same,normalized growth,"S. cerevisiae deletion strains, locus YJR066W, strain TOR1, hits give low values",0.781
same,normalized growth,"S. cerevisiae deletion strains, locus YKL048C, strain ELM1, hits give low values",0.862
same,normalized growth,"S. cerevisiae deletion strains, locus YKL067W, strain YNK1, hits give low values",0.867
same,normalized growth,"S. cerevisiae deletion strains, locus YKL101W, strain HSL1, hits give low values",0.829
same,normalized growth,"S. cerevisiae deletion strains, locus YKL193C, strain SDS22, hits give low values",0.942
same,normalized growth,"S. cerevisiae deletion strains, locus YKL203C, strain TOR2, hits give low values",0.91
same,normalized growth,"S. cerevisiae deletion strains, locus YLR113W, strain HOG1, hits give low values",0.692 (active)
same,normalized growth,"S. cerevisiae deletion strains, locus YLR133W, strain CKI1, hits give low values",0.818
same,normalized growth,"S. cerevisiae deletion strains, locus YLR403W, strain SFP1, hits give low values",0.714
same,normalized growth,"S. cerevisiae deletion strains, locus YML070W, strain DAK1, hits give low values",0.81
same,normalized growth,"S. cerevisiae deletion strains, locus YMR001C, strain CDC5, hits give low values",0.94
same,normalized growth,"S. cerevisiae deletion strains, locus YMR205C, strain PFK2 (second series), hits give low values",0.825
same,normalized growth,"S. cerevisiae deletion strains, locus YMR277W, strain FCP1, hits give low values",0.936
same,normalized growth,"S. cerevisiae deletion strains, locus YNL006W, strain LST8, hits give low values",0.956
same,normalized growth,"S. cerevisiae deletion strains, locus YNL020C, strain ARK1, hits give low values",0.801
same,normalized growth,"S. cerevisiae deletion strains, locus YNL161W, strain CBK1, hits give low values",0.948
same,normalized growth,"S. cerevisiae deletion strains, locus YNL183C, strain NPR1, hits give low values",0.788
same,normalized growth,"S. cerevisiae deletion strains, locus YNL207W, strain RIO2, hits give low values",0.947
same,normalized growth,"S. cerevisiae deletion strains, locus YNL222W, strain SSU72, hits give low values",0.945
same,normalized growth,"S. cerevisiae deletion strains, locus YNL307C, strain MCK1 (second series), hits give low values",0.844
same,normalized growth,"S. cerevisiae deletion strains, locus YOL078W, strain AVO1, hits give low values",0.951
same,normalized growth,"S. cerevisiae deletion strains, locus YOL136C, strain PFK27, hits give low values",0.833
same,normalized growth,"S. cerevisiae deletion strains, locus YOR061W, strain CKA2, hits give low values",0.853
same,normalized growth,"S. cerevisiae deletion strains, locus YOR119C, strain RIO1, hits give low values",0.9
same,normalized growth,"S. cerevisiae deletion strains, locus YOR231W, strain MKK1, hits give low values",0.863
same,normalized growth,"S. cerevisiae deletion strains, locus YOR329C, strain SCD5, hits give low values",0.949
same,normalized growth,"S. cerevisiae deletion strains, locus YPL031C, strain PHO85, hits give low values",0.816
same,normalized growth,"S. cerevisiae deletion strains, locus YPL153C, strain RAD53, hits give low values",0.836
same,normalized growth,"S. cerevisiae deletion strains, locus YPL204W, strain HRR25, hits give low values",0.824
same,normalized growth,"S. cerevisiae deletion strains, locus YPL209C, strain IPL1, hits give low values",0.943
same,normalized growth,"S. cerevisiae deletion strains, locus YPL256C, strain CLN2, hits give low values",0.742 (active)
same,normalized growth,"S. cerevisiae deletion strains, locus YPR025C, strain CCL1, hits give low values",0.943
same,normalized growth,"S. cerevisiae deletion strains, locus YPR106W, strain ISR1, hits give low values",0.926
same,normalized growth,"S. cerevisiae deletion strains, locus YPR111W, strain DBF20, hits give low values",0.917
same,normalized growth,"S. cerevisiae deletion strains, strain NNK1, hits give low values",0.92
same,normalized growth,"S. cerevisiae deletion strains, strain TSCII, hits give low values",0.949
Clc1ccc(C=C2c3ccccc3-c3ccccc32)cc1,normalized growth,"S. cerevisiae deletion strains, locus YAL013W, strain DEP1, hits give low values",0.988
same,normalized growth,"S. cerevisiae deletion strains, locus YBR229C, strain ROT2, hits give low values",0.973
same,normalized growth,[1],0.986
same,normalized growth,"S. cerevisiae deletion strains, locus YDL134C, strain PPH21, hits give low values",1
same,normalized growth,"S. cerevisiae deletion strains, locus YDR150W, strain NUM1, hits give low values",0.95
same,normalized growth,"S. cerevisiae deletion strains, locus YEL061C, strain CIN8, hits give low values",0.99
same,normalized growth,"S. cerevisiae deletion strains, locus YGR078C, strain PAC10, hits give low values",1
same,normalized growth,[2],0.873
same,normalized growth,"S. cerevisiae deletion strains, locus YHR087W, strain rtc3, hits give low values",0.986
same,normalized growth,"S. cerevisiae deletion strains, locus YJL187C, strain SWE1, hits give low values",1
same,normalized growth,"S. cerevisiae deletion strains, locus YJR043C, strain POL32, hits give low values",0.981
same,normalized growth,"S. cerevisiae deletion strains, locus YJR075W, strain HOC1, hits give low values",0.979
same,normalized growth,"S. cerevisiae deletion strains, locus YLR039C, strain RIC1, hits give low values",0.967
same,normalized growth,"S. cerevisiae deletion strains, locus YLR058C, strain SHM2 (second series), hits give low values",0.972
same,normalized growth,"S. cerevisiae deletion strains, locus YLR085C, strain ARP6, hits give low values",0.996
same,normalized growth,"S. cerevisiae deletion strains, locus YLR262C, strain YPT6, hits give low values",0.855
same,normalized growth,"S. cerevisiae deletion strains, locus YML094W, strain GIM5, hits give low values",1.03
same,normalized growth,"S. cerevisiae deletion strains, locus YMR219W, strain ESC1, hits give low values",0.988
same,normalized growth,"S. cerevisiae deletion strains, locus YMR263W, strain SAP30, hits give low values",0.983
same,normalized growth,"S. cerevisiae deletion strains, locus YMR307W, strain GAS1, hits give low values",1.03
same,normalized growth,"S. cerevisiae deletion strains, locus YNL128W, strain TEP1, hits give low values",0.984
same,normalized growth,"S. cerevisiae deletion strains, locus YNL153C, strain GIM3, hits give low values",0.965
same,normalized growth,"S. cerevisiae deletion strains, locus YNL298W, strain CLA4 (second series), hits give low values",0.949
same,normalized growth,"S. cerevisiae deletion strains, locus YNL322C, strain KRE1, hits give low values",1
same,normalized growth,"S. cerevisiae deletion strains, locus YNR030W, strain Alg12, hits give low values",0.957
same,normalized growth,"S. cerevisiae deletion strains, locus YPL055C, strain LGE1, hits give low values",1.01
same,normalized growth,"S. cerevisiae deletion strains, locus YPL241C, strain CIN2, hits give low values",0.995
same,normalized growth,"S. cerevisiae deletion strains, locus YPR135W, strain CTF4, hits give low values",0.855
same,normalized growth,"S. cerevisiae strains, strain wild type, hits give low values",0.961
